Assay results: the supplement of paper PMC11732987, “Enantioselective OTUD7B fragment discovery through chemoproteomics screening and high-throughput optimisation” (Communications Chemistry, 2025)

How the values were obtained:
Test in all cases: log2 ratio of Biotin-Ahx-Ub-VS probe labelling (fragment/DMSO); higher = less target engagement (more negative = stronger competition), active = hit call of the paper (q ≤ 0.05, log2 ratio ≤ -1)
Details in all cases: compound concentration: 200 uM; treatment time: 3 h
USP34 = USP34 (UniProt Q70CQ2)
Sequence of USP34 (Q70CQ2 whole entry, the tested form may be a part): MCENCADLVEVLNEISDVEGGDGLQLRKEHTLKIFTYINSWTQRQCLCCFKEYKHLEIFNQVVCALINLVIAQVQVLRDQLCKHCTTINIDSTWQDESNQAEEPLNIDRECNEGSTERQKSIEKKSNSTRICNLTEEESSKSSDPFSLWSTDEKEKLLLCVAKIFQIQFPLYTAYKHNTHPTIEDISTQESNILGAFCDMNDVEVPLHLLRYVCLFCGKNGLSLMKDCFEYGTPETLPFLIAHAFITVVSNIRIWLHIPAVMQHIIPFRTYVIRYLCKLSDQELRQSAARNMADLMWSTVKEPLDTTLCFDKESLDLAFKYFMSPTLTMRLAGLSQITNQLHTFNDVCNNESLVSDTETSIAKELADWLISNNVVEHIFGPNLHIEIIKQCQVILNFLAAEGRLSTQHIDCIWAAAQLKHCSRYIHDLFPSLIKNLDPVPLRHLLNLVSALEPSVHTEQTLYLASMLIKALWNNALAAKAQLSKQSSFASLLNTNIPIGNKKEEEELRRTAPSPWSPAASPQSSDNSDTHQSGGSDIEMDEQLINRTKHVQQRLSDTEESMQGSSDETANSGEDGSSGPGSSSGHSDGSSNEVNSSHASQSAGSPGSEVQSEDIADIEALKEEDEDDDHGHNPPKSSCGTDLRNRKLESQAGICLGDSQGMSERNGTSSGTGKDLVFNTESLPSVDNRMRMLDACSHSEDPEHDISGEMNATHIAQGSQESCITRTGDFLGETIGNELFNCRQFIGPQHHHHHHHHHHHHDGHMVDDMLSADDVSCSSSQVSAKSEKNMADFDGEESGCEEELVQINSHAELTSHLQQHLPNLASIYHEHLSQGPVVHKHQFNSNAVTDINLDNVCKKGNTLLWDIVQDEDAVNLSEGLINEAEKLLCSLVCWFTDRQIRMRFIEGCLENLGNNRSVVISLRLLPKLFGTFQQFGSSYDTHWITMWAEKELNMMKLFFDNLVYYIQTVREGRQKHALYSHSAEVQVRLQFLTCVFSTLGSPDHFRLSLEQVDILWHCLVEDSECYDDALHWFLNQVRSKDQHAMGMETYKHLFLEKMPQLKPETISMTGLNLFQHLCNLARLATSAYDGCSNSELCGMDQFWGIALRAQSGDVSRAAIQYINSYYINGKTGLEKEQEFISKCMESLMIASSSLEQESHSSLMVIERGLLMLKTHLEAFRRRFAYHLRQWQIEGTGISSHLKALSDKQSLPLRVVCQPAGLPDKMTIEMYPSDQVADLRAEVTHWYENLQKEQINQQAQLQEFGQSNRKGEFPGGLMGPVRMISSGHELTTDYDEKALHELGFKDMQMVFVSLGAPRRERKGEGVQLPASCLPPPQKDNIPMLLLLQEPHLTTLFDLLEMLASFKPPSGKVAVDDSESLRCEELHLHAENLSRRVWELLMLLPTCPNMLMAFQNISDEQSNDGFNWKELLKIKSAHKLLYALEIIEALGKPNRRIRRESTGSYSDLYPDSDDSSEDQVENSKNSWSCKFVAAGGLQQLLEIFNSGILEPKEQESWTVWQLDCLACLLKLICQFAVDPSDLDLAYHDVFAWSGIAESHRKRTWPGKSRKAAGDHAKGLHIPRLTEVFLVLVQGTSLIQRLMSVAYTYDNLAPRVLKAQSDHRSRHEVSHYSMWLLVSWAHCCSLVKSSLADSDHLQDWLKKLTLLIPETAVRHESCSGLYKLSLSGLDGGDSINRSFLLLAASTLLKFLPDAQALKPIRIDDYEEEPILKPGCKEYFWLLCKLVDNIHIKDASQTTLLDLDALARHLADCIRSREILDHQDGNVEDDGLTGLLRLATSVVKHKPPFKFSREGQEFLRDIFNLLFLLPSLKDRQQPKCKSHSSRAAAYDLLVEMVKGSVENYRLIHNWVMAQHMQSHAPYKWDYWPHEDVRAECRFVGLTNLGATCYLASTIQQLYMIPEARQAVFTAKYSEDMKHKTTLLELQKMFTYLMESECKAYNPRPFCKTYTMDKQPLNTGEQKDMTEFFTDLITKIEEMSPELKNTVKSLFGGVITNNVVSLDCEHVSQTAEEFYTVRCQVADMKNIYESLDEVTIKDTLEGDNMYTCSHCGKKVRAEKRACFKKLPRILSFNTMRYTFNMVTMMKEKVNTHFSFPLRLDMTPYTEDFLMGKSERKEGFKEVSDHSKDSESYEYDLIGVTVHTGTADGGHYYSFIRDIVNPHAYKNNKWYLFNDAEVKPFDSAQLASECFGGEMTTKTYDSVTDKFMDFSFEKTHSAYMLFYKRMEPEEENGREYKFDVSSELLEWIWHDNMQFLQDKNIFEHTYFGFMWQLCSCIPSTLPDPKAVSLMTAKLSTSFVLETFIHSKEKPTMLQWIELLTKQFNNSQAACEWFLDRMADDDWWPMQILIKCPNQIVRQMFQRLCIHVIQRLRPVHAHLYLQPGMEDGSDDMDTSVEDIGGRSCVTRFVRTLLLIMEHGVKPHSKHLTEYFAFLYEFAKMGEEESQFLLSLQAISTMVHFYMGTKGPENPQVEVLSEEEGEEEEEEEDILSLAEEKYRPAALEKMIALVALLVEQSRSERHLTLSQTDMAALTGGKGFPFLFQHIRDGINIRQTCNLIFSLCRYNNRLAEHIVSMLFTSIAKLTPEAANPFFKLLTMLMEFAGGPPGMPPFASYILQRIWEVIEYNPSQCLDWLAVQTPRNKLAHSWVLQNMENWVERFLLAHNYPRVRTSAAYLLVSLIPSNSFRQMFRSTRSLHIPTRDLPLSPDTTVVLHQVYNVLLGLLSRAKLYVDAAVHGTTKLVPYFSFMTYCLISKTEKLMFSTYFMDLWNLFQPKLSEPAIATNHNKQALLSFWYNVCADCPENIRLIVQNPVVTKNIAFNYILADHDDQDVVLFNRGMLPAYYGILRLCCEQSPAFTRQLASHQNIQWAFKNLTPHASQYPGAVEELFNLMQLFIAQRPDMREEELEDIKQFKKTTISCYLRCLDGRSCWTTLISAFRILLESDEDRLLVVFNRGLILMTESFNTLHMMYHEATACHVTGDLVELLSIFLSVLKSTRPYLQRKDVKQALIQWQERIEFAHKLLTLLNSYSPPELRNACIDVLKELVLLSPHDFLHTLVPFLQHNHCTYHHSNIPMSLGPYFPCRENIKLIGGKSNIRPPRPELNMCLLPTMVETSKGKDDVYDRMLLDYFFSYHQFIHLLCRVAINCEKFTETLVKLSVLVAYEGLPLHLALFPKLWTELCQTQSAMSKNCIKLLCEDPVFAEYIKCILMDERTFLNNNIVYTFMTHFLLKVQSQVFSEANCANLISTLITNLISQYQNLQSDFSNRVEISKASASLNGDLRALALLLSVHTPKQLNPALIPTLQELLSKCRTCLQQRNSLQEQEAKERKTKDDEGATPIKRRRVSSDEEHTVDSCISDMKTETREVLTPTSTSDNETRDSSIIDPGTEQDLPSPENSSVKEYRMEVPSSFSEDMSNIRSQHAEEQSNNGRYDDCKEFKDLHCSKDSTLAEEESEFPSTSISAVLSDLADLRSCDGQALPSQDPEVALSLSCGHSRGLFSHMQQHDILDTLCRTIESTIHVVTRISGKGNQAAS
Method in brief: (§1)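 Labelling with Biotin-Ahx-Ub-VS (0.5 µM final, 1 h) followed a 3 h triplicate treatment of HEK293T lysate (495 µg per sample, Tris/CHAPS/IGEPAL buffer with protease inhibitors) with fragment at 200 µM or vehicle. Labelled DUBs were NeutrAvidin-enriched, digested with LysC and trypsin, and run by diaPASEF LC-MS/MS. The values, average log2 fragment/vehicle ratios by unpaired t-test, come from global-median-normalised Spectronaut label-free quantities. Proteins with ≥2 unique peptides were used.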

USP36 = biological target: T1, USP36 (UniProt Q9P275)
T1 sequence (whole entry): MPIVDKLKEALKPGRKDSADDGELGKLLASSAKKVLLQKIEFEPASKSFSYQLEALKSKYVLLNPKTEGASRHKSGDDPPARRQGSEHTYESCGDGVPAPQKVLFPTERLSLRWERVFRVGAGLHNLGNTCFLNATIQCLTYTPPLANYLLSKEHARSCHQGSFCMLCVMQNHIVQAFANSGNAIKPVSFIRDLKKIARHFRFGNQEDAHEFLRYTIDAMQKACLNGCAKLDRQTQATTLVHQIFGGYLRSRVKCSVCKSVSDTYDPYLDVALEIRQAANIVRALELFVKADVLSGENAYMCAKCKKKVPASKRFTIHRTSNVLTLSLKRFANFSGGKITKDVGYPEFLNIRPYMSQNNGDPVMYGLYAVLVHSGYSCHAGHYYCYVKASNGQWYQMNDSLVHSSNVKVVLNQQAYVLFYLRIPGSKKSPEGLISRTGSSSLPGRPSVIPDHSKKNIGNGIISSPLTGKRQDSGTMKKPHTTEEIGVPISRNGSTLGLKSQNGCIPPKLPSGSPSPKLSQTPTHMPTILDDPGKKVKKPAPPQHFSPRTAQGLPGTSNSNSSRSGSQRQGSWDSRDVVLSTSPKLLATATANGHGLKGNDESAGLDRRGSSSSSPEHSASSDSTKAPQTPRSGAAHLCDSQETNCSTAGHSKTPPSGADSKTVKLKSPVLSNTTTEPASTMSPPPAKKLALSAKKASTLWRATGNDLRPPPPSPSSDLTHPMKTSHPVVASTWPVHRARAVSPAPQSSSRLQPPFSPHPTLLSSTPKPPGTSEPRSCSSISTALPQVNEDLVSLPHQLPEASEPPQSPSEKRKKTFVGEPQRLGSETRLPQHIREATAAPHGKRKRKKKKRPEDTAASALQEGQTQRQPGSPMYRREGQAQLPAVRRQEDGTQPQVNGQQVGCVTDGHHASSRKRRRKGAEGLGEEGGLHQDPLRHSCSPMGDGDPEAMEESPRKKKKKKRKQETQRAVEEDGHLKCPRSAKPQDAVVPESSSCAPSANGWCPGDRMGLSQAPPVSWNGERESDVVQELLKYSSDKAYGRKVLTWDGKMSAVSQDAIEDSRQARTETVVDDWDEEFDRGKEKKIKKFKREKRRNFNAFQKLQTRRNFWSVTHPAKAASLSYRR
Method in brief: as §1

USP38 = biological target: T2, USP38 (UniProt Q8NB14)
T2 sequence (whole entry): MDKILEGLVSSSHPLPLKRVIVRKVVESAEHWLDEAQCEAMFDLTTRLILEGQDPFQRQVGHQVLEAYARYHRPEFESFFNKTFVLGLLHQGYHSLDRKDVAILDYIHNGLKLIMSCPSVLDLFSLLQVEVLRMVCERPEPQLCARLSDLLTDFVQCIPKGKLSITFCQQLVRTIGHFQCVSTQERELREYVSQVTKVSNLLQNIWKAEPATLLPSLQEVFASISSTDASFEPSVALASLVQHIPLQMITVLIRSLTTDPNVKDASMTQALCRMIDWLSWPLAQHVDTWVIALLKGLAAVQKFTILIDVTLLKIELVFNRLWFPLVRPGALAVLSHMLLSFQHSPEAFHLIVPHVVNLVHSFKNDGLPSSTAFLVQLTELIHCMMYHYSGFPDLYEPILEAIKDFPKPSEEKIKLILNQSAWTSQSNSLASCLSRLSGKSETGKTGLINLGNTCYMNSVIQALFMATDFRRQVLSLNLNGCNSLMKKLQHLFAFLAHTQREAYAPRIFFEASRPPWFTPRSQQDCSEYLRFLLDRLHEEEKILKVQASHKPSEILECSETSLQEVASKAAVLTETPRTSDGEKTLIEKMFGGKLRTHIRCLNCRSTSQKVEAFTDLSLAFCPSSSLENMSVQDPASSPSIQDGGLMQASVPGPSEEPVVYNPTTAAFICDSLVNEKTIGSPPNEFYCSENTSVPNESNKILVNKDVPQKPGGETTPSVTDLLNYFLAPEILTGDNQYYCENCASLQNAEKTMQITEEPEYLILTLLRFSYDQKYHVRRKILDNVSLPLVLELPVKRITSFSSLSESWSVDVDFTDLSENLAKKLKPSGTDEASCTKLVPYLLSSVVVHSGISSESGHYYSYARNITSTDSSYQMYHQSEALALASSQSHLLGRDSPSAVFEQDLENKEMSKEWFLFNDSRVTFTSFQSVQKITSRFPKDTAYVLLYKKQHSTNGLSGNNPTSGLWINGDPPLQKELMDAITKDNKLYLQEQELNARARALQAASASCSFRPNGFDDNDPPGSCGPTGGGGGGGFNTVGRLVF
Method in brief: as §1

USP39 = biological target: T3, USP39 (UniProt Q53GS9)
T3 sequence (whole entry): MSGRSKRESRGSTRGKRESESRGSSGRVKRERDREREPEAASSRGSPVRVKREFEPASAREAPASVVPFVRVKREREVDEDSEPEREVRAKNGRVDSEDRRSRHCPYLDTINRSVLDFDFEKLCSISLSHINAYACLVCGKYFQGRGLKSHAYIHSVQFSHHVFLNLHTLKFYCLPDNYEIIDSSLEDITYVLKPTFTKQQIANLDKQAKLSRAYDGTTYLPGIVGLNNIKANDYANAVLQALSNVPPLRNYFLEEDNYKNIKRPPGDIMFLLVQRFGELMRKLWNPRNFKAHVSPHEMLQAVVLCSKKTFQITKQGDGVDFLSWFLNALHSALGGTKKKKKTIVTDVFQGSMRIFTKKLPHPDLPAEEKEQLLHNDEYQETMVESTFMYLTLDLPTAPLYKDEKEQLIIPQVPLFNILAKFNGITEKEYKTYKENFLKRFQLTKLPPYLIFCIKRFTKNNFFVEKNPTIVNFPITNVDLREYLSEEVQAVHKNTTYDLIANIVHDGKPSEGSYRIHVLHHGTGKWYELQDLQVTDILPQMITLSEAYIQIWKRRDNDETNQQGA
Method in brief: as §1

USP4 = biological target: T4, USP4 (UniProt Q13107)
T4 sequence (whole entry): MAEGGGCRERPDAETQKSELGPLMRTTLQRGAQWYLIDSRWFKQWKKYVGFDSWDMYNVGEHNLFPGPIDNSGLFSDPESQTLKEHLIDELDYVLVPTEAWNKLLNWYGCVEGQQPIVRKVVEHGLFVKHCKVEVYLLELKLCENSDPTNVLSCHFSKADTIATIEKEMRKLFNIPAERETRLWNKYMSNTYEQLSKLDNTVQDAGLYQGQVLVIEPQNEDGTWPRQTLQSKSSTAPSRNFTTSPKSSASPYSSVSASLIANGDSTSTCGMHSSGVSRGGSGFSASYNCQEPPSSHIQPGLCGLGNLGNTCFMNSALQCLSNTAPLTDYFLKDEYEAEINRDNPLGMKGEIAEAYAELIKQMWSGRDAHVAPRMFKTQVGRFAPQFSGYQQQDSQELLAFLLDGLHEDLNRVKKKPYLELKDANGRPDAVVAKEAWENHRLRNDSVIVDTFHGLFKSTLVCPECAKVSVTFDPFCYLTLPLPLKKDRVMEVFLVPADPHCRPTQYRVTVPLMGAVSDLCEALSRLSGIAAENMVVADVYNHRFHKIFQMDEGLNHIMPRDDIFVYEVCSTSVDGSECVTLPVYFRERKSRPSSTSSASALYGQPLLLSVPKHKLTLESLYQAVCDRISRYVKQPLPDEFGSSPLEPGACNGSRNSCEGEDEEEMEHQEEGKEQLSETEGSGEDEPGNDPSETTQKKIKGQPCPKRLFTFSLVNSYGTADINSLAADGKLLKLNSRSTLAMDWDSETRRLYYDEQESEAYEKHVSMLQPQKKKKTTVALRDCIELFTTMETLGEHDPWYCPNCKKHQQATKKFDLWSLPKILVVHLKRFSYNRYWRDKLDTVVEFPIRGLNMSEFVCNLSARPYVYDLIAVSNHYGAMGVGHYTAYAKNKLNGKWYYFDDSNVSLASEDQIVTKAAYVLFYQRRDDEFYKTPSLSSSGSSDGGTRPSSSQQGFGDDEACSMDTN
Method in brief: as §1

Measured: log2 ratio of Biotin-Ahx-Ub-VS probe labelling

Cc1nc(CN2CCN(C(=O)CCl)CC2)cs1
inactive: USP34 0.0453 | USP36 -0.0366 | USP38 -0.217 | USP39 -0.381 | USP4 -0.261
